Measurements as given in PubChem BioAssay AID1159580 (chemical genetic matrix, 2015).
Out of some 5,500 compounds screened, about 2,000 (36%) were called active. Not shown: some 18% with an inconclusive outcome. No stated cut-off is given here; in the data, active means normalized growth mostly below about 0.91 (no sharp cut-off); inconclusive means no clear call, values can overlap the other calls; inactive means mostly above about 0.92. The list shows a part of the results.

Test: chemical genetic growth profiling, strain panel (AID 1159580);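 further: tested at 20 µM; growth read once vehicle control cultures reached saturation at 30 °C; 1 = growth at the plate median or of vehicle wells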
Conditions: growth OD
[1] = S. cerevisiae deletion strains, locus YHR030C, strain SLT2, stronger effect = lower value
[2] = S. cerevisiae deletion strains, locus YJL187C, strain SWE1, stronger effect = lower value
[3] = S. cerevisiae deletion strains, locus YAL013W, strain DEP1, stronger effect = lower value
[4] = S. cerevisiae deletion strains, locus YAL040C, strain CLN3, stronger effect = lower value
[5] = S. cerevisiae deletion strains, locus YCL061C, strain MRC1 (second series), stronger effect = lower value
[6] = S. cerevisiae deletion strains, locus YDR363W, strain ESC2, stronger effect = lower value
[7] = S. cerevisiae deletion strains, locus YER002W, strain NOP16, stronger effect = lower value
[8] = S. cerevisiae deletion strains, locus YJR075W, strain HOC1, stronger effect = lower value
[9] = S. cerevisiae deletion strains, locus YMR307W, strain GAS1, stronger effect = lower value
[10] = S. cerevisiae deletion strains, locus YNL153C, strain GIM3, stronger effect = lower value
[11] = S. cerevisiae deletion strains, locus YNL175C, strain NOP13, stronger effect = lower value
[12] = S. cerevisiae deletion strains, locus YNL197C, strain WHI3, stronger effect = lower value
[13] = S. cerevisiae deletion strains, locus YNL224C, strain SQS1, stronger effect = lower value
[14] = S. cerevisiae deletion strains, locus YNL322C, strain KRE1, stronger effect = lower value
[15] = S. cerevisiae deletion strains, locus YOR083W, strain WHI5 (second series), stronger effect = lower value
[16] = S. cerevisiae deletion strains, locus YPL055C, strain LGE1, stronger effect = lower value
[17] = S. cerevisiae deletion strains, locus YDR150W, strain NUM1, stronger effect = lower value
[18] = S. cerevisiae deletion strains, locus YGR078C, strain PAC10, stronger effect = lower value
[19] = S. cerevisiae deletion strains, locus YGR229C, strain SMI1, stronger effect = lower value
[20] = S. cerevisiae deletion strains, locus YBR229C, strain ROT2, stronger effect = lower value
[21] = S. cerevisiae deletion strains, locus YDL101C, strain DUN1, stronger effect = lower value
[22] = S. cerevisiae deletion strains, locus YEL061C, strain CIN8, stronger effect = lower value
[23] = S. cerevisiae deletion strains, locus YHR087W, strain rtc3, stronger effect = lower value
[24] = S. cerevisiae deletion strains, locus YJR043C, strain POL32, stronger effect = lower value
[25] = S. cerevisiae deletion strains, locus YLR039C, strain RIC1, stronger effect = lower value
[26] = S. cerevisiae deletion strains, locus YLR058C, strain SHM2 (second series), stronger effect = lower value
[27] = S. cerevisiae deletion strains, locus YLR085C, strain ARP6, stronger effect = lower value
[28] = S. cerevisiae deletion strains, locus YLR262C, strain YPT6, stronger effect = lower value
[29] = S. cerevisiae deletion strains, locus YML094W, strain GIM5, stronger effect = lower value
[30] = S. cerevisiae deletion strains, locus YMR219W, strain ESC1, stronger effect = lower value
[31] = S. cerevisiae deletion strains, locus YMR263W, strain SAP30, stronger effect = lower value
[32] = S. cerevisiae deletion strains, locus YNL298W, strain CLA4 (second series), stronger effect = lower value
[33] = S. cerevisiae deletion strains, locus YNR030W, strain Alg12, stronger effect = lower value
[34] = S. cerevisiae deletion strains, locus YPL241C, strain CIN2, stronger effect = lower value
[35] = S. cerevisiae deletion strains, locus YPR135W, strain CTF4, stronger effect = lower value

Measured: normalized growth

C=CC[C@@H]1/C=C(\C)C[C@H](C)C[C@H](OC)[C@H]2O[C@@](O)(C(=O)C(=O)N3CCCC[C@H]3C(=O)O[C@H](/C(C)=C/[C@@H]3CC[C@@H](O)[C@H](OC)C3)[C@H](C)[C@@H](O)CC1=O)[C@H](C)C[C@@H]2OC
active: S. cerevisiae deletion strains, locus YAL021C, strain ccr4, stronger effect = lower value 0.844 | S. cerevisiae deletion strains, locus YAL026C, strain drs2, stronger effect = lower value 0.6 | S. cerevisiae deletion strains, locus YBL061C, strain skt5, stronger effect = lower value 1.09 [resistant] | S. cerevisiae deletion strains, locus YBR171W, strain sec66, stronger effect = lower value 1.14 [resistant] | S. cerevisiae deletion strains, locus YCL016C, strain dcc1, stronger effect = lower value 0.896 | S. cerevisiae deletion strains, locus YDR069C, strain doa4, stronger effect = lower value 0.829 | S. cerevisiae deletion strains, locus YDR137W, strain rgp1, stronger effect = lower value 0.174 | S. cerevisiae deletion strains, locus YDR195W, strain ref2 0.773 | S. cerevisiae deletion strains, locus YDR392W, strain spt3, stronger effect = lower value 0.55 | S. cerevisiae deletion strains, locus YER016W, strain bim1, stronger effect = lower value 0.909 | S. cerevisiae deletion strains, locus YER155C, strain BEM2 (second series), stronger effect = lower value 0.705 | S. cerevisiae deletion strains, locus YFR010W, strain ubp6, stronger effect = lower value 0.877 | S. cerevisiae deletion strains, locus YGL173C, strain kem1, stronger effect = lower value 0.848 | [1] 0.7 | S. cerevisiae deletion strains, locus YHR079C, strain IRE1, stronger effect = lower value 0.719 | S. cerevisiae deletion strains, locus YJL095W, strain BCK1 (second series), stronger effect = lower value 0.91 | S. cerevisiae deletion strains, locus YJL095W, strain BCK1, stronger effect = lower value 0.754 | S. cerevisiae deletion strains, locus YJL129C, strain trk1, stronger effect = lower value 0.845 | S. cerevisiae deletion strains, locus YJL164C, strain tpk1, stronger effect = lower value 0.915 | S. cerevisiae deletion strains, locus YJR066W, strain TOR1, stronger effect = lower value 0.746 | S. cerevisiae deletion strains, locus YLR113W, strain HOG1, stronger effect = lower value 0.66 | S. cerevisiae deletion strains, locus YLR262C, strain YPT6 (second series), stronger effect = lower value 0.137 | S. cerevisiae deletion strains, locus YLR320W, strain mms22, stronger effect = lower value 0.734 | S. cerevisiae deletion strains, locus YLR342W, strain FKS1, stronger effect = lower value 0.0809 | S. cerevisiae deletion strains, locus YMR125W, strain sto1, stronger effect = lower value 0.844 | S. cerevisiae deletion strains, locus YMR205C, strain PFK2, stronger effect = lower value 0.78 | S. cerevisiae deletion strains, locus YMR231W, strain pep5, stronger effect = lower value 0.176 | S. cerevisiae deletion strains, locus YNL071W, strain lat1, stronger effect = lower value 0.746 | S. cerevisiae deletion strains, locus YNL183C, strain NPR1, stronger effect = lower value 0.781 | S. cerevisiae deletion strains, locus YOR001W, strain rrp6, stronger effect = lower value 0.761 | S. cerevisiae deletion strains, locus YOR106W, strain vam3, stronger effect = lower value 0.736 | S. cerevisiae deletion strains, locus YOR231W, strain MKK1, stronger effect = lower value 0.7 | S. cerevisiae deletion strains, locus YOR270C, strain vph1, stronger effect = lower value 0.514 | S. cerevisiae deletion strains, locus YPL051W, strain arl3, stronger effect = lower value 0.67 | S. cerevisiae deletion strains, locus YPL106C, strain sse1, stronger effect = lower value 0.72 | S. cerevisiae deletion strains, locus YPL256C, strain CLN2, stronger effect = lower value 0.695
inactive: S. cerevisiae deletion strains, locus YAL030W, strain snc1, stronger effect = lower value 1.02 | S. cerevisiae deletion strains, locus YBR009C, strain hhf1, stronger effect = lower value 0.946 | S. cerevisiae deletion strains, locus YBR023C, strain chs3, stronger effect = lower value 1 | S. cerevisiae deletion strains, locus YBR231C, strain swc5, stronger effect = lower value 0.988 | S. cerevisiae deletion strains, locus YBR279W, strain paf1, stronger effect = lower value 1.03 | S. cerevisiae deletion strains, locus YCL011C, strain gbp2, stronger effect = lower value 0.988 | S. cerevisiae deletion strains, locus YCL069W, strain vba3, stronger effect = lower value 1.02 | S. cerevisiae deletion strains, locus YCR088W, strain abp1, stronger effect = lower value 0.995 | S. cerevisiae deletion strains, locus YDL005C, strain med2, stronger effect = lower value 1.04 | S. cerevisiae deletion strains, locus YDL040C, strain nat1, stronger effect = lower value 1.02 | S. cerevisiae deletion strains, locus YDR001C, strain nth1, stronger effect = lower value 1.04 | S. cerevisiae deletion strains, locus YDR159W, strain sac3, stronger effect = lower value 0.974 | S. cerevisiae deletion strains, locus YDR297W, strain sur2, stronger effect = lower value 1.03 | S. cerevisiae deletion strains, locus YDR334W, strain swr1, stronger effect = lower value 1.1 | S. cerevisiae deletion strains, locus YDR335W, strain msn5, stronger effect = lower value 0.96 | S. cerevisiae deletion strains, locus YEL003W, strain gim4, stronger effect = lower value 0.99 | S. cerevisiae deletion strains, locus YEL037C, strain rad23, stronger effect = lower value 1.04 | S. cerevisiae deletion strains, locus YEL061C, strain CIN8 (second series), stronger effect = lower value 1 | S. cerevisiae deletion strains, locus YER015W, strain faa2, stronger effect = lower value 1.04 | S. cerevisiae deletion strains, locus YER111C, strain swi4, stronger effect = lower value 1.02 | S. cerevisiae deletion strains, locus YGL167C, strain pmr1, stronger effect = lower value 1.06 | S. cerevisiae deletion strains, locus YGL227W, strain vid30, stronger effect = lower value 1.05 | S. cerevisiae deletion strains, locus YGL240W, strain doc1, stronger effect = lower value 1.06 | S. cerevisiae deletion strains, locus YGL253W, strain hxk2, stronger effect = lower value 0.983 | S. cerevisiae deletion strains, locus YHR013C, strain ard1, stronger effect = lower value 0.912 | S. cerevisiae deletion strains, locus YHR027C, strain rpn1, stronger effect = lower value 1.03 | S. cerevisiae deletion strains, locus YHR142W, strain chs7, stronger effect = lower value 0.881 | S. cerevisiae deletion strains, locus YJL092W, strain hpr5, stronger effect = lower value 1.02 | S. cerevisiae deletion strains, locus YJL115W, strain asf1, stronger effect = lower value 1.05 | S. cerevisiae deletion strains, locus YJL154C, strain vps35, stronger effect = lower value 1.04 | S. cerevisiae deletion strains, locus YJL166W, strain qcr8, stronger effect = lower value 0.982 | [2] 1.03 | S. cerevisiae deletion strains, locus YKL160W, strain elf1, stronger effect = lower value 0.956 | S. cerevisiae deletion strains, locus YKR026C, strain gcn3, stronger effect = lower value 1.04 | S. cerevisiae deletion strains, locus YKR091W, strain srl3, stronger effect = lower value 1.04 | S. cerevisiae deletion strains, locus YLL001W, strain dnm1, stronger effect = lower value 0.932 | S. cerevisiae deletion strains, locus YLL026W, stronger effect = lower value 1.02 | S. cerevisiae deletion strains, locus YLL041C, strain sdh2, stronger effect = lower value 1.05 | S. cerevisiae deletion strains, locus YLR027C, strain aat2, stronger effect = lower value 0.976 | S. cerevisiae deletion strains, locus YLR221C, strain rsa3, stronger effect = lower value 0.922 | S. cerevisiae deletion strains, locus YLR258W, strain gsy2, stronger effect = lower value 0.986 | S. cerevisiae deletion strains, locus YLR357W, strain rsc2, stronger effect = lower value 0.949 | S. cerevisiae deletion strains, locus YLR370C, strain arc18, stronger effect = lower value 0.936 | S. cerevisiae deletion strains, locus YLR384C, strain iki3, stronger effect = lower value 1.05 | S. cerevisiae deletion strains, locus YML120C, strain ndi1, stronger effect = lower value 0.965 | S. cerevisiae deletion strains, locus YMR058W, strain fet3, stronger effect = lower value 0.995 | S. cerevisiae deletion strains, locus YMR129W, stronger effect = lower value 1.04 | S. cerevisiae deletion strains, locus YNL209W, strain ssb2, stronger effect = lower value 1.03 | S. cerevisiae deletion strains, locus YNL248C, strain rpa49, stronger effect = lower value 1.03 | S. cerevisiae deletion strains, locus YNL322C, strain KRE1 (second series), stronger effect = lower value 0.962 | S. cerevisiae deletion strains, locus YNR049C, strain mso1, stronger effect = lower value 1.03 | S. cerevisiae deletion strains, locus YOR070C, strain gyp1, stronger effect = lower value 0.944 | S. cerevisiae deletion strains, locus YOR080W, strain dia2, stronger effect = lower value 1.05 | S. cerevisiae deletion strains, locus YOR083W, strain WHI5, stronger effect = lower value 0.931 | S. cerevisiae deletion strains, locus YOR265W, strain rbl2, stronger effect = lower value 1.05 | S. cerevisiae deletion strains, locus YOR290C, strain snf2, stronger effect = lower value 0.894 | S. cerevisiae deletion strains, locus YPL078C, strain atp4, stronger effect = lower value 0.951 | S. cerevisiae deletion strains, locus YPL240C, strain hsp82, stronger effect = lower value 1.03

N[C@@H](Cn1ccc(=O)[nH]c1=O)C(=O)O
inactive: [3] 0.988 | [4] 1.06 | [5] 1 | [6] 1 | [7] 0.995 | [8] 0.97 | [9] 0.978 | S. cerevisiae deletion strains, locus YNL128W, strain TEP1, stronger effect = lower value 1 | [10] 1.03 | [11] 0.995 | [12] 1 | [13] 1.01 | [14] 0.975 | [15] 1.01 | [16] 0.998

O=C(Cc1ccc(Cl)c(Cl)c1)N1CCCCC1CN1CCCC1 (stereo not drawn)
inactive: [4] 0.982 | [5] 1 | [17] 1.01 | [6] 1.01 | [7] 0.999 | [18] 1.01 | [19] 1.03 | [9] 0.999 | [10] 1.09 | [11] 1.02 | [12] 1.03 | [13] 0.999 | [14] 1.05 | [15] 1.05 | [16] 1.01

CCOC(=O)c1ccc(N2CC3CCCCN3C2c2ccc(Cl)c(Cl)c2)cc1 (stereo not drawn)
active: [28] 0.744
inactive: [3] 0.989 | [20] 0.974 | S. cerevisiae deletion strains, locus YCL061C, strain MRC1, stronger effect = lower value 0.991 | [21] 1 | S. cerevisiae deletion strains, locus YDL134C, strain PPH21, stronger effect = lower value 1.01 | [17] 0.992 | [22] 0.993 | [18] 0.992 | [19] 1 | [1] 0.971 | [23] 0.992 | [2] 0.982 | [24] 1.01 | [8] 0.998 | [25] 0.889 | [26] 0.997 | [27] 0.97 | [29] 0.972 | [30] 0.984 | [31] 0.976 | [10] 0.997 | [32] 1.02 | [14] 1 | [33] 0.997 | [16] 0.922 | [34] 0.987 | [35] 0.893 | S. cerevisiae strains, strain wild type, stronger effect = lower value 1.01

CCOC(=O)c1ccc(Oc2ncc(C(F)(F)F)cc2Cl)cc1
inactive: [3] 1.04 | [20] 0.995 | [21] 0.957 | [17] 1 | [22] 0.996 | [18] 0.993 | [1] 0.829 | [23] 0.987 | [24] 0.98 | [8] 0.917 | [25] 0.889 | [26] 0.975 | [27] 1.08 | [28] 0.862 | [29] 1.04 | [30] 0.992 | [31] 0.988 | [9] 0.68 | [10] 1.01 | [32] 0.985 | [14] 0.986 | [33] 0.974 | [16] 1.08 | [34] 0.862 | [35] 1.17
